According to PubChem BioAssay AID1894 (NMMLSC, 2009):
The whole screen tested about 5,900 compounds, of which about 100 (1.7%) were called active. Only a selection was taken, and actives are over-represented in it overall. Unmarked numbers belong to inactive results.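 The calls were made as follows: active = binding response below 72% of control, or above a set upper limit, though filed actives all read lower; inactive = the rest.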

Each molecule was assayed against Mitogen-activated protein kinase kinase kinase 3 (Homo sapiens) (UniProt Q99759) (assay: MEKK3 wild-type PB1 binding to MEK5, inhibitors, confirmation, biochemical, bead multiplex flow cytometry, single concentration, wildtype (AID 1894;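 also: 100% = DMSO only wells and 0% = binding blocked by excess unlabeled MEK5; lower values mean stronger disruption of MEK5 binding to MEKK3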)). Settings: Alexa488-MEK5 binding to MEKK3, at 10 µM, hits give low values.
Mitogen-activated protein kinase kinase kinase 3 (Homo sapiens), sequence (Q99759 whole entry, looked up): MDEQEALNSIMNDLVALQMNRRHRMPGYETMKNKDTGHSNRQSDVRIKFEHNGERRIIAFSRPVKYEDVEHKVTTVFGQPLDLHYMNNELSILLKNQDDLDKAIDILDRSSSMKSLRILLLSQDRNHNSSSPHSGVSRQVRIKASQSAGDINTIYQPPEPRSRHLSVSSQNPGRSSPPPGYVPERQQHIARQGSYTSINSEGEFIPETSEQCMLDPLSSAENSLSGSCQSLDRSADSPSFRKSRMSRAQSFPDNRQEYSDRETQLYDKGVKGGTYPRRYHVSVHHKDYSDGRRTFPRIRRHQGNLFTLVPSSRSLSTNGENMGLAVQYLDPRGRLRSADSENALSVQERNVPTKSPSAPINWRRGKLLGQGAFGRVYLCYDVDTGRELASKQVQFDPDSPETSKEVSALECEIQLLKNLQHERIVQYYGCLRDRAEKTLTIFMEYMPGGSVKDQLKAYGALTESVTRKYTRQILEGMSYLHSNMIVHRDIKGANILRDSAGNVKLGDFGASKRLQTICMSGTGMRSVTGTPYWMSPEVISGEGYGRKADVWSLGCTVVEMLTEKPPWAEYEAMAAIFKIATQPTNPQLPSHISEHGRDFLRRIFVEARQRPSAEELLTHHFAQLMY

Compound	binding response (% of control)
CNC(=O)/C(=C\C=C\c1ccccc1)NC(=O)c1ccc([N+](=O)[O-])cc1	107%
Cc1cccc(/C=N/NC(=O)CNc2cccc3ccccc23)n1	110%
CC(C)C(=O)N1c2ccccc2NC2=C(C(=O)CCC2)C1c1ccc(N(C)C)cc1 (stereo not drawn)	106%
COCC(C)NC(=O)COc1nncc2ccccc12 (stereo not drawn)	95%
O=C(NCc1ccccc1Cl)NC(=O)c1csc([N+](=O)[O-])c1	103%
O=C(OCC1O[C@@H](OC(=O)c2cc(O)c(O)c(O)c2)[C@@H](OC(=O)c2cc(O)c(O)c(O)c2)[C@@H](OC(=O)c2cc(O)c(O)c(O)c2)[C@@H]1OC(=O)c1cc(O)c(O)c(O)c1)c1cc(O)c(O)c(O)c1 (stereo partly drawn)	1% (active)
C#CCOCCOCCOCCNc1nc(N2CCN(C(=O)[C@H](CCCCN)n3cc([C@@H](N)C(C)CC)nn3)CC2)nc(N2CCN(C(=O)[C@H](Cc3ccc(O)cc3)n3cc([C@@H](N)C(C)CC)nn3)CC2)n1 (stereo partly drawn)	109%
Cc1c(S(=O)(=O)NCc2ccccc2)c(=O)n(C)c(=O)n1C	101%
COc1cc(-c2nnc(Cn3cc(C(F)(F)F)ccc3=O)o2)cc(OC)c1OC	102%
COc1ccc(CC(=O)N2N=C(C)CC2(O)C(F)(F)F)cc1 (stereo not drawn)	98%
COc1ccc(NC(=O)Cn2nnc(C(=O)NCCc3ccc(OC)c(OC)c3)c2N)cc1	102%
COc1cc(-c2nc(-c3ccncc3)no2)cc(OC)c1OC	104%
O=C(Nc1cccnc1)c1cc(Cl)ccc1Cl	106%
Cc1cnc(NC(=O)Cn2cnc3c2c(=O)n(C)c(=O)n3C)s1	97%
COc1cccc(Nc2ncccc2C(=O)O)c1	101%
COc1ccc(S(=O)(=O)Nc2ccc3oc(C)c(C(C)=O)c3c2)cc1	100%
CCN(CC)C(=O)CC(c1ccc2c(c1)OCO2)c1c(OC)cc(OC)c2c(-c3ccccc3)cc(=O)oc12 (stereo not drawn)	103%
CCC(C)OC(=O)C(C)Oc1ccc(-c2ccccc2)cc1 (stereo not drawn)	108%
CCN1CCN(c2ccc(S(=O)(=O)N3CCCCC3)cc2NC(=O)Cc2c(Cl)cccc2Cl)CC1	104%
Cn1c(SCc2nc3ccccc3s2)nnc1-c1ccc2c(c1)OCO2	98%
COc1cc(C)nc(N2CCCC(C(=O)NCC(C)C)C2)n1 (stereo not drawn)	96%
COc1ccc(C(=O)NCC(=O)N/N=C/c2ccc([N+](=O)[O-])o2)cc1OC	93%
Cc1no[n+]([O-])c1COc1ccccc1/C=C1\NC(=S)NC1=O	101%
O=C1Nc2ccc(Br)cc2/C1=N/N=C/C1=C(N2CCOCC2)C(=C\c2ccccc2)/CC1	54% (active)
COc1ccc(C2CC(=O)Nc3cc(C)c(C)cc32)c(OC)c1OC (stereo not drawn)	104%

Compound	binding response (% of control)
CCc1ccc2nc(Nc3ncc(C(C)=O)c(C)n3)nc(C)c2c1	102%
O=C(Nc1ccc(Cl)cn1)c1cnn2cccnc12	105%
Cn1c(C(=O)NCCCN2CCCCC2)cc2sccc21	109%
CCN(CC)CCOCCOc1ccc(Cl)c2ccccc12	107%
CN1CCN(/N=C/c2ccc(C#N)cc2)CC1	86%
Cc1cccn2c(=O)c(/C=C3\SC(=S)N(CC(C)C)C3=O)c(NCCCOC(C)C)nc12	86%
O=C(O)c1cc(Cl)c(Cl)cc1C(=O)Nc1cccc2ncccc12	102%
CCOC(=O)C(NS(=O)(=O)c1ccc(C)cc1)(C(F)(F)F)P(=O)(OCC(C)C)OCC(C)C (stereo not drawn)	94%
CC(C)c1ccc(C(=O)NCCCc2ccccc2)cc1	98%
COc1ccc(-c2[nH]ncc2CN(C)Cc2c(C)n[nH]c2C)c(OC)c1	109%
COc1cccc(OC)c1C(=O)Nc1ccc(Cc2ccncc2)cc1	101%
COC(=O)CCc1sc(Nc2ccc(Br)cc2)nc1-c1ccc(OC)cc1	106%
O=C(O)CCCC(=O)Nc1ccc(Oc2cccc(C(F)(F)F)c2)nc1	105%
O=C(NCCCN1CCCCCC1)c1ccc(N2CCCC2=O)cc1	110%
CCOC(=O)N1CCN(CC(=O)n2c(C)c(C)c3ccccc32)CC1	97%
Cc1ccc(C(=O)NC(=S)Nc2ccc3[nH]c(=O)[nH]c3c2)cc1C	100%
CCOc1ccc(NC(=O)Nc2cc(C)ccc2OC)cc1	100%
COc1ccc(C(=O)C[n+]2ccc(C)cc2)cc1	103%
Cn1c2ccccc2c(=O)c2c(=O)n(Cc3ccco3)c(COc3ccccc3)nc21	100%
CCOc1nnc(C)c2c(C)n(-c3cccc(Cl)c3)nc12	91%
O=C(NC1CCN(Cc2ccccc2)CC1)c1ccc(Oc2cc(Cl)cc(Cl)c2)o1	97%
CNC(C)C#Cc1ccc2sc3cc(OC)c(OC)cc3c(=O)c2c1 (stereo not drawn)	104%
CCOC(=O)CN(C)S(=O)(=O)c1ccc(-c2cc(C(=O)OC)sc2C(F)(F)F)cc1	103%
Cc1[nH]c2ccc(S(N)(=O)=O)cc2c1C	100%
O=C(NCCCN1CCCCCC1)C1CC(=O)N(C2CCCC2)C1 (stereo not drawn)	2% (active)

Compound	binding response (% of control)
O=C1NCC(=O)N(Cc2ccccc2)/C1=C/c1ccccc1	91%
CCCc1nnc(SCC(=O)N2C(C)CCCC2C)n1CC (stereo not drawn)	111%
Cc1cc(C(=O)OCC(=O)N2c3ccccc3NC(=O)C2(C)C)c(C)n1-c1ccccc1	106%
c1ccc(Nc2nc(N3CCOCC3)c3ccccc3n2)cc1	106%
Cc1cccc(-c2ncc(CN3CCC(CO)(CCCc4ccccc4)CC3)cn2)c1	107%
Cc1ccccc1CCN(CC(=O)NC1CCCCC1)C(=O)c1csnn1	97%
C=CCn1c(P(C)(=O)O)nc2ccccc21	97%
COc1cc(Br)c(-c2sc(Nc3ccccc3)n[n+]2-c2ccccc2)cc1OC	102%
N/C(=N\OS(=O)(=O)c1cccc([N+](=O)[O-])c1)c1ccncc1	104%
Cc1ccc(C(=O)N/C(=C/c2ccco2)C(=O)NCCc2c[nH]c3ccccc23)cc1C	105%
C#CCOCCOCCOCCNc1nc(N2CCN(C(=O)C([C@@H](C)CC)n3cc(C(N)COC(=O)C(F)(F)F)nn3)CC2)nc(N2CCN(C(=O)[C@H](CCCCN)n3cc(C(N)CC(C)C)nn3)CC2)n1 (stereo partly drawn)	106%
O=c1c2ccccc2c(-c2ccccc2)nn1Cc1ccccc1	97%
Cc1noc(C)c1S(=O)(=O)N(C)Cc1ccccc1	103%
CC(C)CC(=O)NC(=S)NCc1ccccc1	99%
CN(CC(=O)Nc1cccc(F)c1)CC(=O)Nc1cccc([N+](=O)[O-])c1	103%
CCOc1ccc(S(=O)(=O)N(CC(=O)O)c2ccccc2)cc1	106%
O=C(NCCN1CCOCC1)[C@H](Cc1ccccc1)N1C(=O)c2ccccc2C1=O	100%
O=C(Nc1ccc2ccccc2c1)Nc1ccc2snnc2c1	105%
Cc1c(-c2ccccc2)cn2c1-c1ccc(C)n1CC2	93%
COC(=O)c1c(NC(=O)COC(=O)[C@@H](NS(=O)(=O)c2ccccc2)C(C)C)sc2c1CCC2	102%
C[N+](C)(C)CCNC(=O)c1c(O)c2c([nH]c1=O)CCCC2	99%
Cc1nn(-c2ccccc2)c(C)c1NC(=O)CCl	97%
FC(F)(F)c1cccc(N/N=C/c2ccccc2)c1	105%
COc1ccc(CCNC(=O)CSc2nnc3ccc(-c4ccncc4)nn23)cc1	105%
CCOc1cc(C(=O)OCC(=O)Nc2cccc(C)c2)ccc1OCC(=O)N1CCOCC1	106%

Compound	binding response (% of control)
COC(=O)c1cc(NC(=O)c2cc(C(C)(C)C)nn2Cc2cccc(C)c2)ccc1N1CCOCC1	99%
CCOC(=O)c1c(-c2ccccc2)csc1NC(=S)NC(=O)c1ccccc1	102%
CN(C)CC(O)COc1ccc(C(C)(C)c2ccc(OCC(O)CN(C)C)cc2)cc1 (stereo not drawn)	111%
CN(C)CCCNC(=O)c1cc(C(=O)Cc2ccc(Cl)cc2)c[nH]1	98%
N=c1c2c(-c3ccccc3)c(-c3ccccc3)n(Cc3ccccc3)c2ncn1CCCO	110%
Cc1cccc(CSc2nnc(C)c(=O)n2N)c1	103%
c1ccc(CN2CCC(N=C3NN=C(c4ccc5c(c4)OCCO5)CS3)CC2)cc1	117%
O=c1c(/C=N/O)coc2ccc(Cl)cc12	101%
CC(C)CC(=O)N1CCN(Cc2ccccc2Br)CC1	107%
O=C(c1ccco1)N1CCN(c2cccc(Cl)c2)CC1	100%
CC1(C)OC(=O)N2CCc3ccccc3C21C (stereo not drawn)	104%
CC1CN(C(=O)c2ccccc2NS(=O)(=O)c2cccc([N+](=O)[O-])c2)CC(C)O1 (stereo not drawn)	101%
CCCCOC(=O)c1ccc(N2C(=O)CC(N3CCN(C/C=C/c4ccccc4)CC3)C2=O)cc1 (stereo not drawn)	104%
O=C(NCC1CCCCC1)c1cc(S(=O)(=O)N2CCCCC2)ccc1N1CCOCC1	91%
CCOc1cc(C2C(C(=O)OC)=CN(C3CCCC3)C=C2C(=O)OC)cc(Br)c1O	109%
O=C(NCCCN1CCN(c2ccc(F)cc2)CC1)Nc1ccc([N+](=O)[O-])cc1	107%
Cc1ccc(Nc2nc(CSc3nnc(-c4ccncc4)n3-c3ccccc3C)cs2)cc1	103%
O=C(Nc1ccn(Cc2ccccc2)n1)c1cccc(F)c1	100%
COc1ccc(CCn2c(NN=C3CCCC3)nc3c2c(=O)[nH]c(=O)n3C)cc1	106%
CN1C(=O)/C(=C\c2ccc(-c3ccccc3)o2)SC1=S	70% (active)
C=CCN(CC=C)S(=O)(=O)c1ccc(C(=O)Nc2sc3c(c2C(N)=O)CCCCC3)cc1	100%
O=C(O)CC(Cc1ccccc1)C(=O)Nc1ccc([N+](=O)[O-])cc1 (stereo not drawn)	100%
CCn1c(NC(=O)c2ccccc2)c(-c2cccs2)c(=O)c2ccccc21	101%
